Test results taken from the supplement of paper PMC12632987.

target: UCHL1, P09936; experiment: median log2 fold change of GCK-ALFA target abundance (FLAG IP / Myc IP barcode read proportion) (log2 ratio); each designed protein is fused to an ALFA-tag nanobody in HEK293 cells to bring the named protein to FLAG-tagged glucokinase (GCK); Myc marks an untargeted standard; higher = target protein stabilised (more abundant); conditions: target protein: 3xFLAG-MCP-GCK-ALFA reporter; HEK293 landing pad (RPLP)
Summary of the method: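 The readout is target abundance, the per-binder median log2 ratio of FLAG to Myc barcode read proportions. It came from HEK293 landing-pad cells carrying a recombined ALFA-nanobody-fused binder library, induced with 2 μg mL^−1 doxycycline and transfected with a plasmid for a FLAG-tagged target and a Myc-tagged standard. After 48 h, lysates were immunoprecipitated with anti-FLAG and anti-Myc, and circular RNA barcodes were reverse transcribed, amplified and sequenced. Each barcode needed a proportion of at least 10^−7 in both replicates and each binder at least 3 barcodes per replicate, a pseudocount of 10^−6 was added, and the replicates were pooled.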

Sequence of UCHL1, P09936 (P09936 whole entry, looked up, the tested form may be a part): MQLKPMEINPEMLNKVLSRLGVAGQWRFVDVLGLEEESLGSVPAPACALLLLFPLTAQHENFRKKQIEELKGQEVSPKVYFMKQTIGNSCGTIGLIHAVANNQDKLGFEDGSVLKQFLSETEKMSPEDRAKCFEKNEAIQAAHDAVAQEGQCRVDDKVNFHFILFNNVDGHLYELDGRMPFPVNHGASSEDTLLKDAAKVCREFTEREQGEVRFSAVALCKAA

Binder | median log2 fold change
uchl1_122_7448 (protein) TVTVEVVGRREDIELIAAVIREVFAAAGIEVDVEIEELSPTTARLVVTIRAPPMTDAQVDATIAALAAAMARLVEEAGISRALAGIAFTRVERALRRAAA | 0.0437
uchl1_122_7441 (protein) MVTIEVEVSSSLSPEALAILAEAAAELLEDARVEVRELSPSTLLITITGRLKDLSPEEIREIENRALERLGRDQSLTPNQRVSAGNALRRLARQYARAKA | 0.185
uchl1_122_7440 (protein) MITIEIEVSSSLSEKGLEILAEAAKKLLDNAKIEVKEKSPSTKLITITGELKDLSEEEILEIENEALEEAGKDQSLTPNQRVSFGNALRRLAIQYAKAKA | 0.144
uchl1_143_7458 (protein) GLEAIPVLEVHLRVTPADTPEEIRARLMAAIEEAAAAGKALRIVITVEGDANLRVMVGNVAKRVAREAARRYGATLPSLTIVARDAETGREQLLAEADFR | 0.147
uchl1_143_7462 (protein) GAPALPVLRTTIEVTREDTPEEIHARIVAAIREAIAAGKAAEVTIVVPPDPNVRVMVNNVAKRAAREVAQEHADAVKRITIRLRDRETGRTQLVALVERP | 0.133
uchl1_122_7445 (protein) MLTVEVLVSSSMSPEVLAILEEYASRLLDDLEVEREKVSPGTVLLTFRGRLKDVSEEEIRAIREEALARLAKLQDLTPNEKVSFGNALRRIERQVMRARR | -0.026
uchl1_122_7453 (protein) TETVEVVGRRRDVEILAAVIREVFAAAGWTAEVTIEELSPTTARLVVTVTLPPASDEAVDALVAALEAAFREAVEKEGISRAFAGIAYTRVARAVRRAAA | -0.0277
uchl1_143_7465 (protein) GSMHMETLTVERTMTEDTTLEEVYALLEEAAKKAIAEGKDLVVIFTVSSDPNHRLRANTLARRAARRIIQEYGKEIRRLEVLLRDAETGKVDLIALHDGR | 0.138
uchl1_122_7450 (protein) SETVEVVGRREALEAIAAAIREVLAAFGAEVEVRIEELSPNTARLTVTIRLPPISDARLAELLEALEAAMRRLVEERGVPAATAGLAYSRVARAIRRAAA | 0.143
uchl1_143_7457 (protein) GPEVVPVRRVEITVTRADTPEEIEARLLAAVREAAAAGEALLITITVEGDANLRVMVGNVAKRVARRAAREYGDTLPSLRIIARDAETGKEQLLAEVDNR | 0.225
uchl1_122_7444 (protein) MLTVEVLVSSSLSEEVLEILEEYASKLLEDLEVEKKKVSPGTILITFTGELKDVSEEEIREIREEALERLSKLQNLTPNEKVSFGNALRRIERQVMQAKK | 0.0563
uchl1_122_7439 (protein) MLTIEVDVTSSLSPEGLAILREYASELLDNPEFEEELVSPGTLRLTFTGELKDLTPEQIREIANRALARAGADQSLTPNERVSLGNAIRRIARQVARARA | 0.0949
uchl1_143_7460 (protein) GAAPLPVLRTTIEVSEEDTPEEIYARIKAAIEEAIAAGKAAEVTIVVPPNPNVRVMVNNVAKRAARDVAKEYAGKVKEIRIYLEDRETGKRQLVAEVVNP | 0.0504
uchl1_122_7446 (protein) MLTVEVLVSSSLSERVLEILEEYAAALLDNLEVEREEVSPGTRLLTFTGELKDVSEDEIRAIREEALARLAELQDLTPNEKVSFGNALRRIERQVMAARR | -0.238
uchl1_143_7456 (protein) PPAPVPVHRVTIEVTREDTPEEIRARLEAAVAEAAAAGAALEITVVVTSDPNVRVMANTVARRVAREAARRYRDTLPSLRIVLRDRETGKEQLIAEADFR | 0.0928
uchl1_122_7452 (protein) TETVEVVGRRKDIELIAAAIREVAAAAGWTADVEIEELSENTAKLTVTVTLPPVSDAAVDAAEAALEAAMRRLVEEEGLSRAFVGIATTRVIRAIRRAAA | 0.163

Binder | median log2 fold change
uchl1_143_7459 (protein) GSPEEEVEVIEVTIEPTDTPEQIREKITKALKEAVELEKDTRIVITVPPDPNLKLMVNTVARRELKKIAQEYPEKTKTITVEARDAETGKVDLLAEYVKE | 0.347
uchl1_143_7467 (protein) GPAAEPVLEVTIRVTRDTTPEELRARLLAAIDEAIAAGKALKITIEIPPDANLRVMVNTVAKRVAREVAKARGAELKRLVILGRDSATGKEQVLAEVVNP | -0.119
uchl1_143_7469 (protein) APEPIEHIEVTIEVAETDTFEEIHARISAAIDAAIALGRRTELTIRLVVPTTASANLRVMVNTAARRALREHADHLEDASISGEQRPGKAVLVIRVLTKA | 0.139
uchl1_122_7443 (protein) MLTIEVKVSSSLSERTLEILKKYAEKLLENPKFEVKELSPGTKLLTITGELKDVSDEEILEIRNEALEEAGKDQSITPNERVSFGNALRTISRQVARALA | 0.153
uchl1_143_7466 (protein) GPAPVPVLRVERTWTADTTLEEVLALLREAAERAIKEGKDLEVIFTVSPDPNHRLRANTLARRAGKEITQELGKRIRRLRVLLRDAETGKVDLIYEHDGR | 0.0958
uchl1_122_7449 (protein) TETVEVVGRRADVEAIAATIRAVFASHGLTVDTTITELSPTTARLTVTVTLPPISDAQVAALEAALEAAMAALVEREGISRAFAGIATTRVIRAVRRAAA | 0.184
uchl1_143_7461 (protein) ALEPLPVQKTTIEVSESDTPEEIYERIKAAIEAAIAAGKAAEVTIVVPPDPNVRVMVNNVAKRAAREVAQEHADKVKRITINLTDKETGKTEVVAEVVRP | 0.242
uchl1_122_7447 (protein) TVTVEVVGRRADIEAIAAVIRAVFAAAGIKVDVEIEELSPTTAKLTVTITVPPVTDEQVDATIAALAAAMAALVEAEGISRALAGIAFTRVERALRRAAA | -0.15
uchl1_143_7454 (protein) GMVHMEVEVIHIEVSEEDTPEEIREKIMEAMKKAVEKGKAIRIIITVPPDANKRLMVNTTARRAAREFAQEYKDKLKYLEIYARDKETGKEDLIAEIINP | -0.0697
uchl1_143_7470 (protein) GRPTPPTLTVNLTFDETTTPEEIRAALNAAIDEAAAAGKNLTITITVPADSNKRLMVTTVARRVAREAAKRYRDKLPELRILATDAATGKTQLIAEYVNE | 0.272
uchl1_143_7464 (protein) GSAPRPVIHLERTLSADTTLEEVEALVREAAELSVETGAPVVLTFTVSGDPNHRLRAHTMLRRAARRVIQELADRIPELRVLLRDEKTGKTQLIAHFDNR | 0.163
uchl1_143_7463 (protein) EEVELEVIHIEVTLTEDTTLEEVRALVEEAARLSIETGKHVVLTATVSNDPNHRLRANTMLRRAAREVIQERGAEIPKLVILLRDAETGKEDVIAEFDNR | 0.184
uchl1_143_7468 (protein) GPAVEPVETVTITVTPDTTPEELRARLLAAIDAALAAGKALTITIVVPPDANLRVMANTVAKRVAREVARAHGDRLRRLTIRARDAATGKTQLLAEVVNP | 0.11
uchl1_143_7455 (protein) GHHMLEVEKIEIEVEETDTPEEIKKKIMEAMKKAVAKGKAIEIIITVPPDANFRLMVNTVAKRAAREFAKEYKDKLKYLKIYARDKETGKEDLIAEIVNP | 0.157
uchl1_122_7451 (protein) SETVEVVGRRRDIELIAEAIKEVFEKFGVKVEVEIEELSPTTAKLTVTITVPPISDEELEALLAALEEAMRRLVEEEGVPRATAGLAYSRTARAVKRAAA | -0.77
uchl1_122_7442 (protein) MLTIEVDVASSVSERTLEILKEYAEELLEDAEFSVEKKSPGTKLLTIKGKLKDVSDDEILEIENKALERAGKDQSITPNERVSFGNALRKIARQVARARA | 0.271
